Assay outcomes as filed in PubChem BioAssay.
BoNT F protease = blocks Botulinum neurotoxin F light chain protease; Multiplex microsphere protease cleavage assay, flow cytometry; inhibition, % at 10 µM; actives 0.22% (n = 360,000); AID 588497; in the data active = inhibition above about 35%, passing the limit was not always enough; inconclusive = no clear call, values can overlap the other calls; note: plate controls were buffer without enzyme for full effect and enzyme alone for no effect
SSB-PriA inh = K. pneumoniae PriA-SSBct interaction inhibition; AlphaScreen SSBct-PriA binding, biotinylated peptide; inhibition, % at 33 µM; actives 0.6% (n = 430,000); AID 1272365; in the data active = inhibition mostly above about 37%, no sharp cut-off; inactive = mostly below about 20%;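 note: plate controls were negative control peptide for no effect and reference peptide for full effect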
BoNT A protease = inhibitors of Botulinum neurotoxin A light chain protease | AID 588499 | inhibition, % at 10 µM | multiplex microsphere protease substrate cleavage, flow cytometry | actives 0.17% (n = 360,000); note: plate controls were buffer without enzyme for full effect and enzyme alone for no effect
Anthrax LF prot = anthrax lethal factor protease inhibition. inhibition, % at 10 µM. P15917. multiplex microsphere protease cleavage assay, LF. AID 588501. actives 0.12% (n = 360,000); note: plate controls were buffer without enzyme for full effect and enzyme alone for no effect
Target sequence (P15917 whole entry, looked up): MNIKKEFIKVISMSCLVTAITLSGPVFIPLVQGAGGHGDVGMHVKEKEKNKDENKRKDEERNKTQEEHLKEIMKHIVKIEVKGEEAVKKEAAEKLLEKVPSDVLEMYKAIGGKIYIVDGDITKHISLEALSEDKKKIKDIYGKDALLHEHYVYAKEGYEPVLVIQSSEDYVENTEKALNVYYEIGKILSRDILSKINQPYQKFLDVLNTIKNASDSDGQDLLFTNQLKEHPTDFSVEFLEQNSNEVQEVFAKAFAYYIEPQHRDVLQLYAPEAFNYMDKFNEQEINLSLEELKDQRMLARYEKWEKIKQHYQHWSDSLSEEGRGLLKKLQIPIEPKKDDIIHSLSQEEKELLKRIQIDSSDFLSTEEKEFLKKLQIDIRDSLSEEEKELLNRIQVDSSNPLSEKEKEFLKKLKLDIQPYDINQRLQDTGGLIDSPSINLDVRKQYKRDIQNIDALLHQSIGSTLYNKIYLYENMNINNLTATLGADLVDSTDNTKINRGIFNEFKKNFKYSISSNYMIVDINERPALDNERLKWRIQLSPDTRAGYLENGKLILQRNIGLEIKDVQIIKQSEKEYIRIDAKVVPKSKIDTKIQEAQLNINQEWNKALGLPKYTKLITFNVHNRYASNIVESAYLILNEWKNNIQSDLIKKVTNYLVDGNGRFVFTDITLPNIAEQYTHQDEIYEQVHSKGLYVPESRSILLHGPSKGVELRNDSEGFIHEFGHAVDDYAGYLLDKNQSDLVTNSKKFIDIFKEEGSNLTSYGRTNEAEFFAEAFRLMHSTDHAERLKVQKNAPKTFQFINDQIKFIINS
Bead autofluor = counter-screen for toxin protease inhibitors: compound fluorescence; compound autofluorescence counterscreen, microsphere flow cytometry; active compounds read high; fluorescence intensity (no concentration beside the values); actives 3.1% (n = 360,000); AID 624483; in the data active = fluorescence intensity above about 16000; inconclusive = no clear call, values can overlap the other calls
Numbers without * were called inactive; ? = inconclusive; / = not tested or not shown. This is a sample that favours compounds with a hit; in the whole collection about 3.1% have one here. Cut-off read from the data, not from the text of the source, unless noted: active = inhibition above about 30%; inconclusive = no clear call, values can overlap the other calls; inactive = below that.

SMILES	BoNT F protease	SSB-PriA inh	BoNT A protease	Anthrax LF prot	Bead autofluor
Cc1ccc(C(C)C)c(OCC(=O)Nc2ccc(C(N)=O)cc2)c1	/	-11.0	/	/	/
Cc1noc(-c2ccn3c(CNC(=O)c4cccs4)nnc3c2)n1	/	-19.0	/	/	/
Nc1ccccc1Nc1ccccc1	-24.0	63.9*	4.4	-2.4	2257
Nc1ccc2c(c1)N(C(=O)c1ccco1)CCC2	/	16.0	/	/	/
O=C(NC1CCN(c2nccs2)C1)c1cnn(-c2ccccc2)n1 (stereo not given)	/	-1.0	/	/	/
CCOC(=O)CSc1nc2cc(C(=O)NCC3CCCO3)ccc2c(=O)n1Cc1ccco1 (stereo not given)	1.7	1.0	1.1	-3.8	22243*
CCN1CCN(Cc2oc(CO)cc(=O)c2O)CC1	1.9	-10.7	?	-4.4	19271*
O=C(NCCCN1CCOCC1)c1c(F)c(F)c(F)c(F)c1F	-4.4	0.6	-0.9	-1.7	6552
CC1C/C(=N/NC(=O)c2cccc(F)c2)c2ccc(O)cc2C1 (stereo not given)	-1.6	/	0.0	0.5	20922*
CS(=O)(=O)c1ccc(CC(=O)Nc2ccccc2-c2nc3ccccc3[nH]2)cc1	/	2.0	/	/	/
Cc1ccc(CC(=O)N(Cc2ccccn2)c2nc3ccccc3s2)cc1	/	-1.0	/	/	/
CC(C)Sc1ncnc2c1oc1ccccc12	-0.5	-28.1	0.3	-1.2	23211*
C#CCn1cc(C=NNc2nc3ccccc3[nH]2)c2ccccc21	/	44.0*	/	/	/
O=C(c1cccs1)N1CCN(C(=O)C2CCCO2)CC1 (stereo not given)	-0.6	-1.1	-0.4	2.4	19685*
O=[N+]([O-])c1ccc(-c2cnc(SC(c3ccccc3)c3ccccc3)[nH]2)cc1	-4.7	31.7	2.5	0.4	9205
CCOC(=O)c1nn(-c2ccc(OCC)cc2)c2nc(CC(C)C)c(C#N)c(=O)n12	-4.1	-8.8	-1.5	-3.4	16776*
COc1ccc2c(C)nc(NC(N)=NS(=O)(=O)c3ccc(C)cc3)nc2c1	/	-9.7	/	/	/
CC(C)(C)C1CCc2c(sc3nc(CCC(=O)N4CCN(C5CCCCC5)CC4)[nH]c(=O)c23)C1 (stereo not given)	/	-17.0	/	/	/
O=C(CSc1cccc2cccnc12)N1CCCCCC1	/	101.8*	/	/	/
COc1ccc(N2CCN(C(=O)c3csc4ccccc34)CC2)cc1	-3.6	4.3	-0.9	-2.7	16323*
CCCn1nc(NC(=O)CC)c2cc3cccc(C)c3nc21	14.9	-10.1	4.6	13.0	2886
Cc1ccc(-c2nnc(CN3CCC(Cc4ccccc4)CC3)o2)cc1	/	0.0	/	/	/
O=C(O)CCc1ccc(-c2ccccc2)n1NC(=O)c1cccs1	-4.0	-8.0	-1.9	-4.9	3490
CC1(C)Cc2cccc(OCC(=O)NCCCS(=O)(=O)N3CCN(c4ncccn4)CC3)c2O1	/	-6.0	/	/	/
Nc1ccc(N2CCN(C(=O)c3ccco3)CC2)cc1	-12.2	7.3	4.7	-4.3	20148*
SMILES	BoNT F protease	SSB-PriA inh	BoNT A protease	Anthrax LF prot	Bead autofluor
Cc1c(NC(=NS(=O)(=O)c2ccc(F)cc2)c2ccccc2)c(=O)n(-c2ccccc2)n1C	/	-3.5	/	/	/
O=C(NCCc1ccccc1)c1ncn[nH]1	-0.3	-1.8	?	1.5	20498*
Cn1c(=O)oc2cc(S(=O)(=O)Nc3cccc(C(=O)O)c3)ccc21	-3.9	-10.7	-0.3	-5.2	19703*
CN(C)S(=O)(=O)c1cccc(-c2cn3cc(Cl)ccc3n2)c1	-1.2	-0.6	-2.3	-2.3	17034*
Cc1ccccc1CSCCNC(=O)CSCc1ccc([N+](=O)[O-])cc1	0.4	-7.0	?	-2.9	21363*
Cc1ccc(N2CCN(C(=O)N3CCCC3)CC2)cc1C	2.3	-11.7	0.0	-3.2	16586*
COc1ccc(N(Cc2cc(=O)[nH]c3ccccc23)C(=O)c2ccco2)cc1	0.5	-4.0	?	-2.8	20241*
Nc1ccccc1OCCO	/	-1.0	/	/	/
COc1ccc(Cl)cc1NC(=O)C(=O)NC[C@@](O)(c1cccs1)C1CC1	/	-19.0	/	/	/
O=C(Nc1nnc(-c2ccc3c(c2)OCCO3)o1)c1cccc(Cl)c1	/	-6.0	/	/	/
CCCCOc1ccc(NC(=O)NCC(c2ccsc2)N2CCOCC2)cc1 (stereo not given)	/	-7.0	/	/	/
O=C(c1ccccc1F)N1CCN=C1SCc1ccc([N+](=O)[O-])cc1	/	-8.0	/	/	/
COc1ccc(NC(=O)Cc2ccc(Cl)cc2)cc1NC(=O)c1ccco1	1.9	-5.0	?	-8.7	21196*
COc1cc(C)c(S(=O)(=O)Nc2ccc(-n3c(C)nc4ccccc4c3=O)cc2C)cc1C	/	-2.0	/	/	/
O=C(CC(=O)N/N=C/c1ccc(O)cc1)N/N=C\c1ccc(O)cc1	/	-3.0	/	/	/
COc1ccc(C(=O)NCCc2nnc(SCC(=O)Nc3ccccc3C(C)C)n2C)cc1	0.3	-13.9	0.1	-3.2	20025*
COC(CNC(=O)c1ccc2c(c1)nc(C)n2-c1cc(C)cc(C)c1)OC	10.5	2.2	3.0	0.0	2960
O=C(NCCn1nc(C2CC2)n(-c2ccccc2)c1=O)c1cc(-c2ccco2)[nH]n1	/	-21.0	/	/	/
CC(C)n1c(CCCO)nc2ccccc21	-7.5	2.1	-4.2	-1.0	24524*
CC(C)c1ccc(-c2nnn(CCC(=O)O)n2)cc1	-0.2	-8.6	0.2	-1.5	16264*
COc1ccc(-c2cc(O)cc(O)c2)cc1	-3.0	0.8	-1.7	-3.9	16572*
COc1ccc(CNC(=O)C2CCN(C(=O)N(C)C)CC2)c(OC)c1	-3.2	-18.8	?	-3.6	16860*
O=C(CCSc1ccc(Cl)cc1)Nc1nccs1	/	8.0	/	/	/
COC(=O)C1CC(OC)CN1C(=O)CCc1ccc(C(F)(F)F)cc1 (stereo not given)	/	-2.0	/	/	/
O=C(Nc1ccc(N2CCCCC2)cc1)c1ccc2c(c1)OCCO2	-1.7	-12.9	?	-3.4	23082*
SMILES	BoNT F protease	SSB-PriA inh	BoNT A protease	Anthrax LF prot	Bead autofluor
O=C(c1nnn(Cc2ccccc2)c1-n1cccc1)N1CCSCC1	/	-1.0	/	/	/
O=C(CSC1CCCC1)NCC1CCN(C(=O)c2cc3ccccc3o2)CC1	/	-15.0	/	/	/
COc1ccc(CCN(C)C(=O)CSc2nccn2C)cc1OC	1.9	-6.7	?	-0.6	19523*
CCOC(=O)c1ccc(N2C(=O)c3n[nH]c(C)c3C2c2ccco2)cc1 (stereo not given)	8.1	0.4	-0.2	5.1	3064
O=C(c1ccco1)N1CCN(c2ccc(F)cc2)CC1	-2.1	-2.7	-0.2	-0.5	2321
CC(=O)Nc1nonc1-c1nc2ccccc2n1Cc1nnc(C)o1	-0.7	1.5	0.7	1.2	22950*
CCC(C)(C)n1nnnc1C(c1cc2ccc(OC)cc2[nH]c1=O)N1CCc2ccccc21 (stereo not given)	-4.3	3.0	?	5.8	17938*
